In ChEMBL document CHEMBL4513216, “Probing the Open Global Health Chemical Diversity Library for Multistage-Active Starting Points for Next-Generation Antimalarials” (ACS Infect Dis, 2020):
In all, about 69,000 compounds went through this assay and about 8,600 (12%) showed an effect of 50% or more. For the sample, strong results were picked, then their nearest neighbours and some compounds at random.

Tested on: Plasmodium berghei
Assay: Screen against P. berghei liver stage (PbLuc), transformed with Luciferase, at 10uM
Assay type: functional, HepG2
Details: tested at 10 uM

| Compound | INHIBITION [%] |
| --- | --- |
| Cc1ncsc1C(=O)NCCn1nc(C2CCNC2)c2cccnc21 (configuration not stated) | 38.7 |
| CC(C)C1CN(C(=O)c2cc(=O)[nH]c(=O)[nH]2)CCCN1CC1CC1 (configuration not stated) | 74.8 |
| Cc1cc(C)n(CC(C)CNC(=O)NCc2c(C)cc(C)[nH]c2=O)n1 (configuration not stated) | 42.3 |
| O=S(=O)(NCC(O)c1ccc2c(c1)CCO2)c1ccccc1F (configuration not stated) | 50.5 |
| Cc1nc(N2C[C@@H](CN3CCCN(C)CC3)[C@@H](CO)C2)c2ccsc2n1 | 50.1 |
| CN1CCC(c2nc3ccc(-c4ccccc4)cn3n2)CC1 | -15.7 |
| COc1ccccc1CN(Cc1cccs1)S(=O)(=O)N(C)C(C)C | 67.5 |
| Cc1ccccc1OC1CCN(CC(=O)Nc2ccn(C)n2)CC1 | 15.1 |
| CN(C)C(=O)[C@@H]1CC[C@@H]2[C@@H](CCN2Cc2nccs2)O1 | -22.1 |
| O=C(Nc1ccc(Cl)cc1C(=O)NCCN1CCOCC1)c1ccco1 | 32.3 |
| N#Cc1cccc(NC(=O)N(CC(F)F)C2CC2)c1 | 24.3 |
| c1ccc(COC2C[C@@H]3CN(Cc4cncnc4)C[C@@H]3C2)cc1 (some centres not stated) | 28 |
| Cc1cc(-c2cnn(CCNC(=O)c3cc[nH]n3)c2C2CC2)on1 | 18.9 |
| COCCNc1ccc(CC2CCCN(c3ncccn3)C2)nn1 (configuration not stated) | 28.05 |
| Cn1nc(C2CNCCO2)cc1CCOc1ccc(Cl)cc1 (configuration not stated) | 16.5 |
| CCN1CCC2(CCN(Cc3ccc(OC)cc3)CC2)C1=O | 38.3 |
| CC(C)c1noc(CCC(=O)NCC2CCC(C(N)=O)CC2)n1 (configuration not stated) | -21.8 |
| COc1ccc(CN2C[C@@H]3CN(Cc4ccoc4)C[C@@H]3C2=O)cc1 | -4.82 |
| Cc1cccc(O[C@H]2COCCN(Cc3sc(C)nc3C)C2)n1 | -60.9 |
| Cc1csc2ncnc(N3CCCC(Cn4cc(C(C)(C)O)nn4)C3)c12 (configuration not stated) | 48.5 |
| Cc1noc(C2CCCN(C(=O)c3cccc(Cl)c3)C2)n1 (configuration not stated) | 39.5 |
| CO[C@H]1CN(Cc2ccccc2F)C[C@@]12CCCO2 | 5.56 |
| O=C(CC[C@@H]1CCCN2CCCC[C@H]12)NCCc1cc(O)ncn1 | 26.8 |

| Compound | INHIBITION [%] |
| --- | --- |
| COc1ccnc(NC(Cc2ccccc2)C(=O)N(C)C)n1 (configuration not stated) | 8.7 |
| O=C(CC1CC1)N[C@@H]1CN(Cc2ccco2)C[C@@H]2CCCO[C@@H]21 | -2.17 |
| COc1ccc(CN2C[C@@H]3OCCN(CC4CCCO4)[C@@H]3C2)cc1 (some centres not stated) | 27.9 |
| NC(=O)c1ccc(CN2C(=O)C3(CCNCC3)Nc3ccccc32)cc1 | 67 |
| c1ccc(NCc2cn3c(n2)CNCC3)nc1 | 42.6 |
| Cc1cccc(=O)n1CCC(=O)N(C)Cc1cccc2ncccc12 | 33.1 |
| CC(O)CN1CCC(CNCc2cccc(OC(F)(F)F)c2)CC1 (configuration not stated) | 35.4 |
| O=C(C1CCC1)N1C[C@@H]2CN(Cc3ccncc3)C(=O)[C@@H]2C1 | 50.3 |
| Cc1nc(N2CCCC2)ncc1-c1cc(O)nc(NCC2CCCO2)n1 (configuration not stated) | -29.6 |
| CC(=O)N1CCN(Cc2ccco2)CC2(CC(=O)N(C)C2)C1 (configuration not stated) | 19.8 |
| Cc1cc(C(=O)NC2CCC3(CCC(=O)N3C)CC2)no1 (configuration not stated) | 28.4 |
| CN1CCC(N(Cc2ccco2)S(=O)(=O)c2cc(Br)ccc2Br)CC1 | 69.8 |
| OC(COCc1cccs1)Cn1cc(-n2cccc2)cn1 (configuration not stated) | 8.46 |
| O=c1[nH][nH]cc1-c1ccnc(NCCCN2CCOCC2)n1 | 39.7 |
| N#Cc1cccc(Oc2ccc(CN3CCCC3)cc2Cl)n1 | 55 |
| CN(C)S(=O)(=O)N1C[C@H]2CC[C@@H](C1)N(Cc1cccc(C#N)c1)C2 | -6.88 |
| CCN1C(=O)CCCC12CCCN(C(=O)c1ccncc1F)C2 (configuration not stated) | 51.4 |
| COc1cccc(CNc2nnc(C(C)(C)C)o2)c1OC | 7.22 |
| CC(CNC(=O)c1c[nH]nn1)Oc1cccc(Br)c1 (configuration not stated) | -15 |
| CCc1cc(C(=O)N[C@H]2CN(CCS(C)(=O)=O)C[C@@H]2C2CC2)[nH]n1 | 55 |
| Cn1cc(C(=O)NC[C@@H]2OC[C@H]3CN(Cc4ccco4)CC[C@H]32)cn1 | -1.53 |
| COCCN1CCN(c2ncnc3nc(C)cc(C)c23)CC1 | -14.1 |
| CS(=O)(=O)NCc1nnc2n1CCN(Cc1cccs1)CC2 | 34.6 |

| Compound | INHIBITION [%] |
| --- | --- |
| Cn1c(N2CCOCC2)nc2cc(C(=O)N3CCC(O)(CO)C3)ccc21 (configuration not stated) | 44.7 |
| COc1ccc2c(c1)C(C(=O)NCCN1CCOC1=O)CC(=O)N2 (configuration not stated) | 34.9 |
| Cc1ccccc1CN(C)C(=O)c1cc(C2CCCN2C)ccn1 (configuration not stated) | 34 |
| CC(C)[C@H](NS(C)(=O)=O)C(=O)NCc1cc(-c2ccccc2)n[nH]1 | 33.7 |
| C[C@@H]1CN(Cc2ccoc2)C[C@]12CCN(CC(=O)N(C)C)C2=O | 23.5 |
| N#Cc1c(N)nc2c(c1-c1c[nH]nc1C1CCCCC1)CC(N)CC2 (configuration not stated) | -2.43 |
| COc1cccc(Cn2ncnc2COC(C)C)c1 | -16.1 |
| O=C(c1ncccn1)N1C[C@H]2CCC[C@@]2(COCc2ccncc2)C1 | -15.8 |
| O=C(c1cc(-c2cccs2)cs1)N1CCOCC1 | -132 |
| CCc1cc(N(C)Cc2cc[nH]n2)n2nc(C)c(C)c2n1 | 81.7 |
| CN(C)CC1(O)CCCN(Cc2ccccc2OCC(=O)N(C)C)C1 (configuration not stated) | 47.6 |
| CC(NC(=O)NCCCc1n[nH]c(N)c1C#N)c1ccc(Cl)cc1 (configuration not stated) | 7.08 |
| CCN(C)c1ncnc2c1CCN(C(=O)NCc1cccnc1)CC2 | -75.9 |
| CC(=O)N1CCC2(CC1)COC(COCc1ccccn1)C2 (configuration not stated) | 14.6 |
| c1cncc(-c2nnc(C3(c4ccc5c(c4)OCO5)CCOCC3)o2)c1 | 72.2 |
| Cc1ccc(OCCN(C)C(C)c2cccc(S(N)(=O)=O)c2)cc1 (configuration not stated) | -31.8 |
| CN(C)[C@@H]1CCN(C(=O)Cc2ccc(F)cc2)[C@H]1Cc1ccncc1 | 15.9 |
| Cc1cccc(CC2COCCN(Cc3nccn3C)C2)n1 (configuration not stated) | 26.3 |
| O=C(COCCOc1ccccc1)NC1CCN(c2ccccn2)CC1 | -10.7 |
| CC(NCC(F)(F)F)c1ccc(S(C)(=O)=O)c(F)c1 (configuration not stated) | -45.3 |
| CCN(CC)C(=O)CN(C)CCn1nc2ccccn2c1=O | -79.8 |
| CC(C)c1cc(N2CCC(CCC(=O)NC3CC3)CC2)n2nccc2n1 | 33.5 |
| Cc1oncc1C(=O)N1CC[C@H]2[C@@H]1CCC(=O)N2CC1CC1 | 55.4 |

| Compound | INHIBITION [%] |
| --- | --- |
| O=C(CS(=O)(=O)Cc1cc(Cl)c2c(c1)OCCCO2)NCC1CC1 | 60.5 |
| Cc1ccc(C2CCCN(S(=O)(=O)N3CCOCC3)C2)nc1 (configuration not stated) | 19.85 |
| CCn1c(NCc2ccccn2)nc2c(C)nn(C)c2c1=O | 18.4 |
| CN(C)c1nc2c(c(=O)[nH]1)CCN(C(=O)C1CCCO1)C2 (configuration not stated) | 6.26 |
| COc1ccc(CC(=O)N2C[C@@H]3COC[C@]3(CN(C)C)C2)cc1 | 35.3 |
| O=C(Cc1ccc(F)c(Br)c1)N1CCN(CCO)CC1 | 66.7 |
| Cc1ccn(CCC(=O)NCc2ccco2)n1 | 26 |
| CCN(CC)C(=O)[C@@H]1C[C@H](N)CN1c1nnc(-c2ccccc2)s1 | 56.3 |
| CC(C)n1ccnc1CN1CCCN(C(=O)CN(C)C2CC2)CC1 | 40 |
| c1ccc(COC[C@H]2CCC[C@@]23CNCCO3)nc1 | 62.9 |
| O=S(=O)(Nc1ccc(Oc2ccc3c(c2)OCO3)cc1)N1CCCCC1 | 52.7 |
| CCc1nc(CN(C)C2CCN(CC(F)(F)F)C2)no1 (configuration not stated) | 4.71 |
| CC(=O)N(C)Cc1cccc(NC(=O)N(C)Cc2nccs2)c1 | -49.3 |
| CC(=O)N1CCCC1c1cc(N2CCN(CC3CC3)CC2)cc(C)n1 (configuration not stated) | 45.6 |
| Cc1ncsc1CCN(C)C(=O)CN1CCOC1=O | 61.8 |
| CSCC[C@H]1CN2CCC[C@H]2CN1Cc1coc2ccc(C)cc2c1=O | 43.6 |
| Cc1cn2c(=O)c(-c3ccnc(N4CCC[C@@H]4CO)n3)cnc2s1 | 4.08 |
| COc1ccc(C2CCN(CCCC#N)CC2)cc1 | 63.5 |
| COCCN1CCN(c2nc(O)cc(Cc3ccccc3F)n2)CC1 | 38.7 |
| CC(C)NC(=O)Nc1ccc(-c2nc3c([nH]2)CCNC3)cc1 | -100 |
| CCc1cnc(N2CCCC(CCC(N)=O)C2)nc1 (configuration not stated) | 17.9 |
| Cc1nn(C)c(C)c1CCn1cncc1-c1ccc2c(c1)CC(C)N2C (configuration not stated) | 22.8 |
| COCc1ncn2c1CN(C(=O)c1ccc[nH]1)CC2 | -20.1 |

| Compound | INHIBITION [%] |
| --- | --- |
| CCS(=O)(=O)N1CCN(C(=O)c2cnc3[nH]nc(C)c3c2)CC1 | -35.2 |
| CC(C)Nc1ncnc2c1CCN(C(=O)c1ccc[nH]1)CC2 | 70.7 |
| O=C(c1ccncc1)N1CC[C@H]2[C@H]1CCN2S(=O)(=O)C1CC1 | -69.3 |
| N#Cc1ccc(NC2CCN(c3ncccn3)CC2)cc1C(F)(F)F | 68.2 |
| COc1ccc(Oc2cccc(C#N)n2)cc1CN1CCCC1 | 25.4 |
| CSc1ccc(NCc2csc(C)n2)cc1F | -35 |
| O=C(NCc1ccc2c(c1)OCO2)c1ccccc1C1CCNC1 (configuration not stated) | 31 |
| Cn1cc(CN2CCCC23CCN(C(=O)c2ccsc2)CC3)cn1 | -16.1 |
| Cc1cc(-c2ccccc2C(=O)O)nc(C2CCCCN2C)n1 (configuration not stated) | 59 |
| CCn1cc(CN2CCC(C3CCN(C)CC3)CC2)cc1C#N | 66.1 |
| Cc1cc(C(=O)N2CC[C@]3(C[C@@H](OCc4ccccn4)CO3)C2)c(C)o1 | 43.9 |
| CCN1CCN(C(=O)NCc2ccccc2Cn2cncn2)CC1 | 32.7 |
| Cc1oc(C)c(C(=O)NCc2cccnc2)c1C | -8.75 |
| O=C([C@H]1CCCO1)N1CCCC2(COCCN(c3ccccc3)C2)C1 (some centres not stated) | 66.3 |
| CSc1ccc(CN(CCO)C(=O)CCc2cccc(F)c2)cc1 | -1.04 |
| CCOC(=O)[C@@H]1[C@H]2CN(C(=O)OC)CCN2C[C@H]1c1ccccc1 | -43.6 |
| Cc1oncc1C(=O)N1C[C@H](OCc2ccccn2)[C@H]2OCCC[C@H]21 | 15.4 |
| COc1ccc(C2CCN(S(=O)(=O)CCCC#N)CC2)cc1 | 59.1 |
| CN(Cc1ccccc1)C(=O)Cn1nc(N2CCOCC2)ccc1=O | -28.7 |
| COc1ccc(CN2CCn3cccc3C2C)cc1F (configuration not stated) | 59.4 |
